Holding throughout (test): DAPPL (digital affinity profiling via proximity ligation, sequencing); 10 mM Tris-HCl pH 7.5, 50 mM NaCl, 1 mM DTT, 4% glycerol, room temperature, 30 min; GST-TFs on glutathione beads, 16-mer random dsDNA library, 0.1% formaldehyde crosslink after washing; high values mean tight binding
For one assay, the target named is T1, FEV (Homo sapiens, UniProt Q99581 1-238).
T1 sequence: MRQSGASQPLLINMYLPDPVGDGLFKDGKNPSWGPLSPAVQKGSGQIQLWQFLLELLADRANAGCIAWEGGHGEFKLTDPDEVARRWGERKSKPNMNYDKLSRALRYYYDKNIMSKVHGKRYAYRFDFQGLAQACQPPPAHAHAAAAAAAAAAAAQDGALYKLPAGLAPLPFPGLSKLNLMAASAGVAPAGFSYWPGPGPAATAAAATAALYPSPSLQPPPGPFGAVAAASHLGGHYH
To be noted: protein: recombinant; tags: N-terminal GST; dsDNA, one strand shown. The method, boiled down: (§1)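 After expression in yeast as GST fusions, human transcription factors were bound to glutathione beads, DNA-barcoded and mixed with a tag-only sample. The pools were incubated with 200 nmole of a 16-mer random double-stranded DNA library in Tris/NaCl/DTT/glycerol buffer (30 min, room temperature), washed and crosslinked with 0.1% formaldehyde. Proximity ligation with BsaI/T4 ligase ran for 1 h at 37 °C, before PCR amplification and sequencing on an Illumina NextSeq500. Binding signal is a hexamer's read frequency for a factor divided by its frequency for the tag-only sample.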

Another assay deals with ETV5 (Homo sapiens, UniProt P41161 1-510). Conditions: protein: recombinant; tags: N-terminal GST; dsDNA, one strand shown. An outline of the steps:
as §1

Another assay concerns the target HSF1 (Homo sapiens, UniProt Q00613 1-529). To be noted: protein: recombinant; tags: N-terminal GST; chain copies: 3; dsDNA, one strand shown. An outline of the steps:
as §1

Another assay addresses T2, SPIC (Homo sapiens, UniProt Q8N5J4 1-248).
T2 sequence: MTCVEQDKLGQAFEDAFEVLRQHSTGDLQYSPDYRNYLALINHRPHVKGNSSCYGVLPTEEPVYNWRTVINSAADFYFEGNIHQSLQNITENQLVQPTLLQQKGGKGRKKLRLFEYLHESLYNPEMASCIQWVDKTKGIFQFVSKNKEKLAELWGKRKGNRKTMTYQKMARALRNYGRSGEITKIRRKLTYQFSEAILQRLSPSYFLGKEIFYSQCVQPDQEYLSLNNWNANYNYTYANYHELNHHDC
To be noted: protein: recombinant; tags: N-terminal GST; dsDNA, one strand shown. The method, boiled down: as §1

The target of a further assay is ELF4 (Homo sapiens, UniProt Q99607 1-663). Conditions: protein: recombinant; tags: N-terminal GST; dsDNA, one strand shown. An outline of the steps: as §1
In another assay the target is T3, ELK4 (Homo sapiens, UniProt P28324-2 1-405).
T3 sequence: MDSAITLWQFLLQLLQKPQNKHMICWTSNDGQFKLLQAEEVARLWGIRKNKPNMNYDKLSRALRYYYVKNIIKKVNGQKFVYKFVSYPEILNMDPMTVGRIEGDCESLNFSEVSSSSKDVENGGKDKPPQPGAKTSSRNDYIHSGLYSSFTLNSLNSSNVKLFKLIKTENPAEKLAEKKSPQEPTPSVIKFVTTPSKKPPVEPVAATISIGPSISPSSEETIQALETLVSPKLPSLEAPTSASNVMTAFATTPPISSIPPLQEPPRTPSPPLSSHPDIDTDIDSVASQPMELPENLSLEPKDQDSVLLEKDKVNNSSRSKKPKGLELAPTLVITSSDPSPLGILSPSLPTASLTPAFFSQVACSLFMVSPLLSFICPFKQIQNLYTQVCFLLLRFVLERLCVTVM
Conditions: protein: recombinant; tags: N-terminal GST; dsDNA, one strand shown. An outline of the steps: as §1

The next assay addresses T4, ETV2 (Homo sapiens, UniProt O00321 1-342).
T4 sequence: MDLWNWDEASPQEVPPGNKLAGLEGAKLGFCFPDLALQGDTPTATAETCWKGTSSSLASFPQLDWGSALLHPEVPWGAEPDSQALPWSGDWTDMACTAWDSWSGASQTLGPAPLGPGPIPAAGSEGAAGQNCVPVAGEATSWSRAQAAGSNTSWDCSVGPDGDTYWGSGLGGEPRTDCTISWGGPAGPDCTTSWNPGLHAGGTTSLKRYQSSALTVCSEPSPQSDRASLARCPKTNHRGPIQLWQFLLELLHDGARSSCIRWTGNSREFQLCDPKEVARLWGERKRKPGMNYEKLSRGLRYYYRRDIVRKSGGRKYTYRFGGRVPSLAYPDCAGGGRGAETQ
To be noted: protein: recombinant; tags: N-terminal GST; dsDNA, one strand shown. An outline of the steps: as §1

Another assay deals with T5, ELF3 (Homo sapiens, UniProt P78545 1-371).
T5 sequence: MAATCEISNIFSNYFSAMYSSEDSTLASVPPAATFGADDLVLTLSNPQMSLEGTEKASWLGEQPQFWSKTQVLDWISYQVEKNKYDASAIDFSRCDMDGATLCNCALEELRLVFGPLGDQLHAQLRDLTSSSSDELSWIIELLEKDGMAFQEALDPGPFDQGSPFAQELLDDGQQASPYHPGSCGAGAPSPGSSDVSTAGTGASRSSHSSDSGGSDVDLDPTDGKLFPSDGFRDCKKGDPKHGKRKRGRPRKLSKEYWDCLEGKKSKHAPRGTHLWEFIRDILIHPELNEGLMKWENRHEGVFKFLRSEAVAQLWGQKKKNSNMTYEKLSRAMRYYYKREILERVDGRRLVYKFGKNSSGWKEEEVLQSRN
Conditions: protein: recombinant; tags: N-terminal GST; dsDNA, one strand shown. An outline of the steps:
as §1

A further assay concerns the target CRX (Homo sapiens, UniProt O43186 1-299). Conditions: protein: recombinant; tags: N-terminal GST; dsDNA, one strand shown. The method, boiled down:
as §1

In a further assay the target is ETV1 (Homo sapiens, UniProt P50549 1-477). Conditions: protein: recombinant; tags: N-terminal GST; dsDNA, one strand shown. The method, boiled down: as §1
The next assay deals with T6, ERF (Homo sapiens, UniProt P50548 1-548).
T6 sequence: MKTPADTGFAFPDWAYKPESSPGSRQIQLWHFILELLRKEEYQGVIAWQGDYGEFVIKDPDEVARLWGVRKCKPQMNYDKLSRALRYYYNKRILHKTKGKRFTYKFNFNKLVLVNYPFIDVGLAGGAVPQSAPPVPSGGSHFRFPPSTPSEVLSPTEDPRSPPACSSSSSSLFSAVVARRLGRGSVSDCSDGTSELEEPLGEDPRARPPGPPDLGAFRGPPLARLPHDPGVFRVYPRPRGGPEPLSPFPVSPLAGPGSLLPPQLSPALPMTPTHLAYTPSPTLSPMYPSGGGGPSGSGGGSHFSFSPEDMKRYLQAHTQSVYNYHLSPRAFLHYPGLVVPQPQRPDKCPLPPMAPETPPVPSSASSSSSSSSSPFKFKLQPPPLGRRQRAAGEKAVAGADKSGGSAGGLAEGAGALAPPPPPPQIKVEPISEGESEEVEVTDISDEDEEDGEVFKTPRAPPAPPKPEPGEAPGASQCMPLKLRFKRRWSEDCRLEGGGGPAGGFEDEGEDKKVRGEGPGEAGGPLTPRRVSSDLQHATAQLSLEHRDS
Conditions: protein: recombinant; tags: N-terminal GST; dsDNA, one strand shown. The method, boiled down: as §1

Another assay concerns the target T7, ETV3L (Homo sapiens, UniProt Q6ZN32 1-361).
T7 sequence: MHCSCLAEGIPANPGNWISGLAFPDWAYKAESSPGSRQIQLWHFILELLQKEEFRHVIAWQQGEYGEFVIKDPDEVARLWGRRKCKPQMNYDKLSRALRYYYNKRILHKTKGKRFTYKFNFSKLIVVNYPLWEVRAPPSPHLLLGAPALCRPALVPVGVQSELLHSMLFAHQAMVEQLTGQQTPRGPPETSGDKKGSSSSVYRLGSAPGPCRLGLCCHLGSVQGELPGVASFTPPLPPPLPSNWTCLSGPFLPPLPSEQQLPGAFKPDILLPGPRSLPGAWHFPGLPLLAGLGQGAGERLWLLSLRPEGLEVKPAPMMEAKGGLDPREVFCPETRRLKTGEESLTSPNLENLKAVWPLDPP
Conditions: protein: recombinant; tags: N-terminal GST; dsDNA, one strand shown. An outline of the steps: as §1

Another assay addresses T8, ETS2 (Homo sapiens, UniProt P15036 1-469).
T8 sequence: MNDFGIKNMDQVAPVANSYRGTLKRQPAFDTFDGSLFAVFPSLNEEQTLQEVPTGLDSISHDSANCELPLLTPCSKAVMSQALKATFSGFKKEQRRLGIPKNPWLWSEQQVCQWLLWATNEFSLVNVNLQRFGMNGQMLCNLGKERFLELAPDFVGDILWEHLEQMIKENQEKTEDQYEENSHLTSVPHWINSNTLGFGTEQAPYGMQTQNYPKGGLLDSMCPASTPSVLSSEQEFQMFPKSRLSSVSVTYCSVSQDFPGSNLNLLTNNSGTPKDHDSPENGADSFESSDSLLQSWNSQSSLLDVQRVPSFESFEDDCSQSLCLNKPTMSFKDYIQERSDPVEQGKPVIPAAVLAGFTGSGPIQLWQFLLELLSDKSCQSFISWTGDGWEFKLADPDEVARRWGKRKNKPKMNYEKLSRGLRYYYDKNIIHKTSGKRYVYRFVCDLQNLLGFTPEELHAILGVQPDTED
Conditions: protein: recombinant; tags: N-terminal GST; dsDNA, one strand shown. An outline of the steps: as §1

Another assay addresses T9, SPDEF (Homo sapiens, UniProt O95238 1-335).
T9 sequence: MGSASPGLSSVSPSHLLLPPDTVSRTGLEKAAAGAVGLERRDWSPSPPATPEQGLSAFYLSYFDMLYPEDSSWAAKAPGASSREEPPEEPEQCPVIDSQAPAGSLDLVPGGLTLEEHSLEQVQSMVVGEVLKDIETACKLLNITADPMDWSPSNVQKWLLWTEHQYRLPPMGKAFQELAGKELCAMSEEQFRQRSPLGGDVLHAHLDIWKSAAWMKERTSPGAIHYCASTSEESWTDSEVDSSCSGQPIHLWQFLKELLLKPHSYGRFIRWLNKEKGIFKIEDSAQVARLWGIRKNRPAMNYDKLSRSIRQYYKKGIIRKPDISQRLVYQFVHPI
Conditions: protein: recombinant; tags: N-terminal GST; dsDNA, one strand shown. The method, boiled down:
as §1

A further assay deals with T10, ETV7 (Homo sapiens, UniProt Q9Y603 1-341).
T10 sequence: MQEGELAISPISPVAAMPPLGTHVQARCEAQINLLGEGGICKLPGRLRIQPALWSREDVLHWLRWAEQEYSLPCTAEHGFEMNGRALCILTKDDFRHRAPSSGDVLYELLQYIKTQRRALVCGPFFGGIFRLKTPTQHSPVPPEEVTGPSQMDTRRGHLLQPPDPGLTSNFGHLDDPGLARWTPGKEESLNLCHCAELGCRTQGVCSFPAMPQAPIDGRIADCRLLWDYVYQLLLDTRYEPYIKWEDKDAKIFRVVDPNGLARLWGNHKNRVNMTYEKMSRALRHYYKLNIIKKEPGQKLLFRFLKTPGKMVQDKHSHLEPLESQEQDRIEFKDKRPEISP
To be noted: protein: recombinant; tags: N-terminal GST; dsDNA, one strand shown. The method, boiled down: as §1

The target of another assay is T11, ELF5 (Homo sapiens, UniProt Q9UKW6-2 1-255).
T11 sequence: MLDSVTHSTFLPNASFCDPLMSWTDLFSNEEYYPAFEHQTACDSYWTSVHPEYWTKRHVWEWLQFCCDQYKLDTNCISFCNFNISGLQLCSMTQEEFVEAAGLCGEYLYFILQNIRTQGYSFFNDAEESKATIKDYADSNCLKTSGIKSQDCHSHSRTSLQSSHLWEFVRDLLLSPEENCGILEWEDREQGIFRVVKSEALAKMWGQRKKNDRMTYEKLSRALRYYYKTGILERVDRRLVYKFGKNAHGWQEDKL
Conditions: protein: recombinant; tags: N-terminal GST; dsDNA, one strand shown. An outline of the steps:
as §1

For another assay, the target named is T12, ETV3 (Homo sapiens, UniProt P41162-2 1-143).
T12 sequence: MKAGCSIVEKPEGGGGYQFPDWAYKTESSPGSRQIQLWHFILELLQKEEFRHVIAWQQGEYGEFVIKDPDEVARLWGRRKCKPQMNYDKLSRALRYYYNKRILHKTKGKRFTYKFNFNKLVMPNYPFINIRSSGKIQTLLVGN
Conditions: protein: recombinant; tags: N-terminal GST; dsDNA, one strand shown. The method, boiled down:
as §1

A further assay has as its target ETV6 (Homo sapiens, UniProt P41212 1-452). To be noted: protein: recombinant; tags: N-terminal GST; dsDNA, one strand shown. The method, boiled down:
as §1

Sequence of ELF4 (Q99607 whole entry): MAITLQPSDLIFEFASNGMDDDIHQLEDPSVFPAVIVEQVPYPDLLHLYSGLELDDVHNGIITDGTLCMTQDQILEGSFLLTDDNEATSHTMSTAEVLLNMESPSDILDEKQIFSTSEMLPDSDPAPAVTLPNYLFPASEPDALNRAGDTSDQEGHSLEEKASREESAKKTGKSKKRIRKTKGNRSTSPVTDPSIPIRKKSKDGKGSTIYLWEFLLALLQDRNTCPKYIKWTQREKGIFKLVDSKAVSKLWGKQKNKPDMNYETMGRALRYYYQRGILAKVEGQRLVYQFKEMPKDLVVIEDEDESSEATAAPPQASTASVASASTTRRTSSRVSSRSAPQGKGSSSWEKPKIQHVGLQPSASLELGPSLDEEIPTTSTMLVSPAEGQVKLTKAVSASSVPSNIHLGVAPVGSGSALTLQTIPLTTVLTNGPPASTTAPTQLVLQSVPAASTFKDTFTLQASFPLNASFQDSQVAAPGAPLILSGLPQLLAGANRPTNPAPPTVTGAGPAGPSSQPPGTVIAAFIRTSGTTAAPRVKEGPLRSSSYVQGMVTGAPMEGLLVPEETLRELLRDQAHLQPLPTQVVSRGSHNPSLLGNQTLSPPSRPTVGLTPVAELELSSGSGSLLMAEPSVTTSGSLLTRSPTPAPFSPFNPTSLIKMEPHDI
Sequence of ETV5 (P41161 whole entry): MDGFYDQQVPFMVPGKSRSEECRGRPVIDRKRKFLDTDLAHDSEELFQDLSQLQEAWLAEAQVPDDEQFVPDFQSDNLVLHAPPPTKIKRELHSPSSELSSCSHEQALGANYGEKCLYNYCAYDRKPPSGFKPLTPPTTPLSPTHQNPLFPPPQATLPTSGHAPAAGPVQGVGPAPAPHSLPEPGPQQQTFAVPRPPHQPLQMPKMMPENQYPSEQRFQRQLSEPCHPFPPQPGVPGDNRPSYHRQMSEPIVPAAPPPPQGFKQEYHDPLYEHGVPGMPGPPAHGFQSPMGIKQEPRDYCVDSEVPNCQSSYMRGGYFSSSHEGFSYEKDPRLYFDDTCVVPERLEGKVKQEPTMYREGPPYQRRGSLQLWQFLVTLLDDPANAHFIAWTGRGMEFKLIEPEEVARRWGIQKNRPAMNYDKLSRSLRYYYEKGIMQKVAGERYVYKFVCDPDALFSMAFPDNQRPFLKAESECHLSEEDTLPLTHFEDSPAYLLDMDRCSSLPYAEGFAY
Sequence of HSF1 (Q00613 whole entry): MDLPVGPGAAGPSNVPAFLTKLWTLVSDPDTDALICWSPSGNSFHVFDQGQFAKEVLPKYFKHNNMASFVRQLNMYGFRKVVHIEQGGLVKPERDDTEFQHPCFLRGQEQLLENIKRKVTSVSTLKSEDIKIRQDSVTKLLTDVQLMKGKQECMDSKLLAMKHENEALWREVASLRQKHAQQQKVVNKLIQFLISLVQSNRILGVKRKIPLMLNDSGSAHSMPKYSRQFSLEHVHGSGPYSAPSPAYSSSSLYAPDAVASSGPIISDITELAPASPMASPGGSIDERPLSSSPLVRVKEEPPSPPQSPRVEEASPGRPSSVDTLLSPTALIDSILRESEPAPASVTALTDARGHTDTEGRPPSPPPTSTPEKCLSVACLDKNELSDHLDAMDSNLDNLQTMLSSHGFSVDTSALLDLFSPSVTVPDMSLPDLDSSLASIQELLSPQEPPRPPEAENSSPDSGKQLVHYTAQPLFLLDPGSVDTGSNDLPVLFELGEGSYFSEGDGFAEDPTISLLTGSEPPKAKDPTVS
Sequence of CRX (O43186 whole entry): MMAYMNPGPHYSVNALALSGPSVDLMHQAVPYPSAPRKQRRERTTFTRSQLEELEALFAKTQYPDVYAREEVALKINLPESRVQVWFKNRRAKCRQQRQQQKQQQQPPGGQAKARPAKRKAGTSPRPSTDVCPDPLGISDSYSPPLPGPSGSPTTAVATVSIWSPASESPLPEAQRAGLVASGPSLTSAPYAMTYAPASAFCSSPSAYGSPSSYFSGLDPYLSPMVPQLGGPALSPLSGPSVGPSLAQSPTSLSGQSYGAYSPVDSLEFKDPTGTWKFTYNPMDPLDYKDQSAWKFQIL
Sequence of ETV1 (P50549 whole entry): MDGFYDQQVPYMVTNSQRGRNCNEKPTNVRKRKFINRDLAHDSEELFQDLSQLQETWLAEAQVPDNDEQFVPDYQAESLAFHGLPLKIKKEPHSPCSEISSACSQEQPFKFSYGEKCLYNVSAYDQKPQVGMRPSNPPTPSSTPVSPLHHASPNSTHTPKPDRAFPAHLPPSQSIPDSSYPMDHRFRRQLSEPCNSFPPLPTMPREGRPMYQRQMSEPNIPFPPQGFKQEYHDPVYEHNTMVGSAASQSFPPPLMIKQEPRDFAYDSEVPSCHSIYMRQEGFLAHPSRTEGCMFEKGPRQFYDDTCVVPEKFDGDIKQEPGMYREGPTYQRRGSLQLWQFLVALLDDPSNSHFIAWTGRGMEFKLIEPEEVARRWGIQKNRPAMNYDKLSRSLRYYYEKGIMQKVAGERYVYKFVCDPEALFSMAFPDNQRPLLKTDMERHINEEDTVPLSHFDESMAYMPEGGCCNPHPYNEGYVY
Sequence of ETV6 (P41212 whole entry): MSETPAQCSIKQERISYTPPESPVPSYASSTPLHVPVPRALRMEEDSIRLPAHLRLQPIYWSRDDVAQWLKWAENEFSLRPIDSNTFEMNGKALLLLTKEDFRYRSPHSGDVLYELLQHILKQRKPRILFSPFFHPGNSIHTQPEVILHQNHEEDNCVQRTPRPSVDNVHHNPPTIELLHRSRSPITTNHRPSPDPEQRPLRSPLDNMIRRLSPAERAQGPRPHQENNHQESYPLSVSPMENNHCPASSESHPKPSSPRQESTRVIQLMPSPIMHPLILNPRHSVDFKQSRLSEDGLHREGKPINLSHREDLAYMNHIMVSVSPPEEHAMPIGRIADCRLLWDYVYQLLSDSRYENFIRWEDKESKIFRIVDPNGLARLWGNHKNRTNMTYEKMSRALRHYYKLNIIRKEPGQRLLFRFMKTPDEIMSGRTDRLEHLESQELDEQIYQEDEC

In the case of AATATC, the binding signal with FEV is 1.56 fold enrichment (6-mer frequency, TF over GST control); with ETV5, 1.53 fold enrichment (6-mer frequency, TF over GST control); in the assay with HSF1 it was 1.49 fold enrichment (6-mer frequency, TF over GST control); with SPIC it was 1.49 fold enrichment (6-mer frequency, TF over GST control); in the assay with ELF4 it was 1.44 fold enrichment (6-mer frequency, TF over GST control); with ELK4, 1.48 fold enrichment (6-mer frequency, TF over GST control). Moreover, the binding signal with ETV2 was 1.73 fold enrichment (6-mer frequency, TF over GST control); with ELF3, 1.55 fold enrichment (6-mer frequency, TF over GST control); with CRX, 1.55 fold enrichment (6-mer frequency, TF over GST control); with ETV1, 1.56 fold enrichment (6-mer frequency, TF over GST control); with ERF it was 1.46 fold enrichment (6-mer frequency, TF over GST control); in the assay with ETV3L it was 1.48 fold enrichment (6-mer frequency, TF over GST control). The binding signal was 1.55 fold enrichment (6-mer frequency, TF over GST control) in the assay with ETS2; 1.78 fold enrichment (6-mer frequency, TF over GST control) with SPDEF; 1.52 fold enrichment (6-mer frequency, TF over GST control) with ETV7; 1.82 fold enrichment (6-mer frequency, TF over GST control) with ELF5; 1.6 fold enrichment (6-mer frequency, TF over GST control) with ETV3; 1.57 fold enrichment (6-mer frequency, TF over GST control) in the assay with ETV6.

The values above are taken from article PMC7862700, “An all-to-all approach to the identification of sequence-specific readers for epigenetic DNA modifications on cytosine”.
